An excerpt weighted towards active compounds, which were near 1.4% of everything screened.
Wee1 stabilizer: blocks degradation of human Wee1 kinase | AID 1321 | HeLa Luc-Wee1K328M stability, luciferase luminescence; 100% = proteasome inhibitor MG132 effect | reporter increase, % at 5 µM | 220,000 tested, 1.2% active;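 active = activation above the mean of all tested compounds plus 3 SD, set per screening run, cut at about 8.8% in these data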;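 note: cells exposed to compound for 20 h before luminescence read; 0% = DMSO alone and 100% = MG132 at 30 µM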
Target sequence (P30291 whole entry K328M): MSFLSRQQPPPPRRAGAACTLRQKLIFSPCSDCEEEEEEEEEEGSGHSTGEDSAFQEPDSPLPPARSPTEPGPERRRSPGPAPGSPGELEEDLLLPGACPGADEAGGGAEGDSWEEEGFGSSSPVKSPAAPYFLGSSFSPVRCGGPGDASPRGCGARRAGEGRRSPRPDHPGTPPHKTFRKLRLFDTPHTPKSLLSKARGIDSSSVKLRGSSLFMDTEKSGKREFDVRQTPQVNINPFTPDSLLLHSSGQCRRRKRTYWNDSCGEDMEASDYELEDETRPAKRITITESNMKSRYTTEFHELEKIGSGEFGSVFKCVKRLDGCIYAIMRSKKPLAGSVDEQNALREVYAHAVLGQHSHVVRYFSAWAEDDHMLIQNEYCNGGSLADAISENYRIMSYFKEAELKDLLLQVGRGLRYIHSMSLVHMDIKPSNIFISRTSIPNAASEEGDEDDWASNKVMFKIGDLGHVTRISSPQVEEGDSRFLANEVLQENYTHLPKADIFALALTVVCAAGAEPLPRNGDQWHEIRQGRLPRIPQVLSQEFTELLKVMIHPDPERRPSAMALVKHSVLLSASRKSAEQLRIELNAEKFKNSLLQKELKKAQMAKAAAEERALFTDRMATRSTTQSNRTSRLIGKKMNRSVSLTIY
HSV augment: increases HSV replication in cells. 220,000 tested, 0.005% active. HSV replication augmentation in cells, fold increase. AID 1956. maximum fold increase; in the data active = maximum fold increase above about 1.5; tested in PC3 cells
TNF necrop inh: blocks TNF-alpha induced death of Jurkat FADD-/- cells | Jurkat FADD-/- TNF necroptosis rescue, ATP luminescence, 24 h; 0 = TNF only, 100 = no-TNF cells | activation (protection from cell death), % at 10 µM | 220,000 tested, 0.068% active;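 active = activation, meaning protection from cell death, of at least 50% relative to plate controls; inactive = activation below 50%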;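 note: necroptosis triggered by 40 ng/mL TNF-alpha added together with compound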
L929 necroptosis: blocks zVAD induced death of L929 cells. viability rescue, % at 10 µM. L929 zVAD necroptosis rescue, ATP luminescence, 24 h; with zVAD 60 µM. 220,000 tested, 0.38% active;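 active = activation, scaled between plate controls, above about 75%, limit read from the data; inactive = activation under that limit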;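 note: 0% = zVAD with DMSO and 100% = DMSO alone without zVAD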
V-ATPase pHluor: yeast V-ATPase proton transport regulation by pHLuorin | 350,000 tested, 0.37% active | S. cerevisiae, pHLuorin cytosolic pH fluorescence | response, % at 10 µM; in the data active = response mostly above about 7.3%, no sharp cut-off; inactive = mostly below about 5.4%; note: actives read high
Wee1 stab conf: human Wee1 degradation inhibition, confirmation; HeLa Luc-Wee1K328M degradation, luminescence; vehicle 0%, proteasome-blocked wells 100%; activation, % at 5 µM; shares compounds with Wee1 stabilizer; 1,100 tested, 4% active; AID 1410; in the data active = activation above about 8.9%
zVAD necrop conf: confirmed blocker of zVAD induced death in L929 cells. AID 463117. activation (protection from necroptosis), % at 10 µM. L929 zVAD-induced necroptosis rescue, ATP luminescence, 24 h. shares compounds with L929 necroptosis. 760 tested, 16% active;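 active = mean protection from necroptosis of at least 50% over duplicate tests; inactive = mean protection below 50%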;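 note: 0% = cells with zVAD alone and 100% = vehicle cells without zVAD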
* = called active by the depositor; i = inactive; . = not tested or not shown.

SMILES	Wee1 stabilizer	HSV augment	TNF necrop inh	L929 necroptosis	V-ATPase pHluor	Wee1 stab conf	others
CC1CCN(CC(O)COc2cccc(F)c2)CC1 (stereo not drawn)	13.8*	i	0.7	0.0	-0.3	0.8
CC(=Cc1cccs1)C(=O)c1ccccc1	.	.	.	.	0.8	.
CC(C)CC(=O)Nc1ccc(-c2nc3ccccc3c(=O)[nH]2)cc1	13.4*	i	1.7	0.9	2.0	-1.2
CC1CCCC(NC(=O)COC(=O)CCC(=O)c2ccc(F)cc2)C1C (stereo not drawn)	.	.	.	.	-2.6	.
O=C(NCCOC(=O)c1c(F)cccc1Cl)c1c(F)cccc1Cl	.	.	.	.	-2.4	.
O=C(CCNS(=O)(=O)c1ccccc1)NNC(=O)C1COc2ccccc2O1 (stereo not drawn)	.	.	.	.	1.8	.
Cc1cccc(C)c1NC(=O)COC(=O)CCc1c[nH]c2ccccc12	.	.	.	.	-4.1	.
CCN(CC)c1ccc(C(=O)Nc2cccc(F)c2)cc1	13.9*	i	-7.2	10.9	-4.7	4.8
COc1cccc(-c2cc(C(=O)NC3CCCC3)no2)c1	14.6*	i	1.5	0.5	0.1	2.7
Cc1cc(-c2nn(-c3ccccc3F)cc2CN(C)CC(O)CO)c(C)s1 (stereo not drawn)	12.9*	i	1.6	-0.3	-0.2	2.5
CCCC(C)C(=O)OCC(=O)NCc1ccc(OC)c(OC)c1 (stereo not drawn)	13.8*	i	-0.2	4.1	-2.0	-1.9
COc1ccc(/C=N/NC(=O)CC(=O)N/N=C/c2ccc(OC)cc2)cc1	-1.9	i	1.1	0.0	-1.5	.
CCN(CC)c1ccc(/C=N/NC(=O)OC)c(O)c1	1.7	i	-5.5	0.4	0.3	.
Cc1cc(C)c2c(N=NN(C)C)[nH]nc2n1	12.8*	i	-4.5	1.0	-0.7	-1.0
CCN(CC)c1ccc(/C=N/NC(=S)NC)c(O)c1	13.9*	i	-3.8	1.4	-2.7	2.6
CCCCOC(=O)C1=C(C)Nc2ncnn2C1c1cccc(OC)c1OC (stereo not drawn)	1.5	i	1.9	-0.3	0.1	.
Cc1cc(N/N=C/c2ccc(F)cc2)nc(NCc2ccccc2)n1	12.4*	i	2.4	1.5	2.8	-5.8
Cc1ccc2nc(-c3ccc(NC(=O)c4ccco4)cc3)[nH]c2c1	29.3*	i	6.0	1.3	-3.8	8.5
Cc1ccc(/C=N/Nc2cc(C)nc(NCc3ccccc3)n2)cc1	0.8	i	3.0	-0.5	0.4	.
O=c1cc(CSc2ccccc2)nc(-c2ccncc2)[nH]1	-1.1	i	-0.2	1.9	-1.0	.
Clc1cccc(Cl)c1-c1nnc2cccc(Cl)n12	11.9*	i	-1.7	-0.5	9.4	-0.9
CC(=O)c1cccc(NC(=O)CCC(=O)c2ccc(F)cc2)c1	.	.	.	.	1.3	.
COC(=O)c1ccc(NC(=O)CSc2ccccc2)cc1	0.6	i	3.5	1.2	-1.5	.
CC1(C)C(=O)OC(c2ccc([N+](=O)[O-])cc2)C(C)(C)C1=O (stereo not drawn)	.	.	.	.	1.4	.
O=C(CSc1ncn(-c2ccccc2)n1)Nc1nncs1	0.0	i	0.2	0.9	-2.5	.
SMILES	Wee1 stabilizer	HSV augment	TNF necrop inh	L929 necroptosis	V-ATPase pHluor	Wee1 stab conf	others
CN(CC(O)COc1ccccc1F)C1CCCCC1 (stereo not drawn)	11.4*	i	0.6	0.0	-0.1	1.4
Cn1c(=NC(=O)c2ccccc2[N+](=O)[O-])sc2cccc(F)c21	16.8*	i	-1.5	0.2	4.5	-0.4
Clc1cccc(NCc2ccccc2)n1	26.9*	i	3.1	1.0	2.9	-0.6
C#CCOCCOCCOCCNc1nc(N2CCN(C(=O)[C@H]([C@@H](C)CC)n3cc([C@@H](N)CC(C)C)nn3)CC2)nc(N2CCN(C(=O)[C@H](CCCCN)n3cc([C@@H](N)C(C)CC)nn3)CC2)n1 (stereo partly drawn)	14.6*	i	1.6	0.0	0.1	-0.9
NCC(=O)N1CCC(C(=O)N[C@@H](Cc2c[nH]c3ccccc23)C(=O)O)CC1	.	.	.	.	-0.2	.
S=C(NCc1ccc2c(c1)OCO2)NCc1ccc2c(c1)OCO2	11.7*	i	2.1	-0.4	1.4	-0.5
CC1CC(C)CN(C(=O)c2ccc3c(c2)N(Cc2ccccc2)CCS3)C1 (stereo not drawn)	12.7*	i	-1.3	-1.0	0.1	0.0
Cc1c(Cl)cccc1N=C1NC(=O)CS1	.	.	.	.	2.1	.
CCOC(=O)c1ccc2ncc(-c3ccccc3)nc2c1	18.2*	i	0.1	76.3*	3.5	-1.1	zVAD necrop conf=1.5
CC(=O)c1cccc(NC(=O)C2CC(c3ccc(F)cc3)=NO2)c1 (stereo not drawn)	25.5*	i	0.3	0.2	1.0	-3.4
O=C(Nc1ccccc1O)c1ccccc1O	-1.7	i	-2.3	0.0	-4.0	.
CC1CN(C(=O)CCC(=O)NCCCN2C(C)CCCC2C)c2ccccc2O1 (stereo not drawn)	.	.	.	.	1.4	.
O=C(c1ccco1)N1N=C(c2cccs2)CC1c1cc([N+](=O)[O-])ccc1O (stereo not drawn)	.	.	.	.	3.1	.
Cc1cc(C(=O)N2CCCC(N3CCN(c4cccc(Cl)c4)CC3)C2)nc(C)n1 (stereo not drawn)	.	.	.	.	-1.8	.
O=C(c1ccccc1F)N1CCN(S(=O)(=O)c2ccc3ccccc3c2)CC1	.	.	.	.	-2.2	.
COc1ccc(-c2nnc(C)c3nocc23)cc1	.	.	.	.	-3.9	.
CCc1cccc2c(C(=S)N3CCCC3)c[nH]c12	14.3*	i	0.6	0.6	-2.5	1.1
CSc1nccc(Oc2cncc(Cl)c2)n1	16.8*	i	0.8	0.3	2.5	-0.9
CCCNC(=O)c1c(CSc2ccc(Cl)cc2)noc1C(=O)NCc1ccccc1	.	i	.	.	0.7	.
COc1ccc(CC(=O)NC(C)c2nnc(SCC(=O)Nc3ccccc3)n2C)cc1 (stereo not drawn)	-3.1	i	-0.8	1.1	1.2	.
CC(=O)c1ccc(NC(=O)C2CC(c3ccc(F)cc3)=NO2)cc1 (stereo not drawn)	5.0	i	2.7	-0.1	0.6	.
O=C(NCCc1ccccc1)c1c(F)c(F)c(F)c(F)c1F	23.8*	i	0.2	1.1	0.6	-0.9
CCOC(=O)c1[nH]c2c(c1C)C(=O)CC(c1ccc(F)cc1)C2 (stereo not drawn)	0.1	i	-13.1	-1.4	-0.7	.
COc1ccc(OCc2nc(N)nc(Nc3ccccc3OC)n2)cc1	17.6*	i	-2.3	0.2	-2.2	-0.3
CCOc1cccc(NC(=O)/C(C#N)=C\c2cn(CC(=O)O)c3ccccc23)c1	.	.	.	.	-1.2	.
